Reference: PubChem BioAssay AID1985 (Southern Research Specialized Biocontainment Screening …, 2009)
The campaign covered roughly 2,300 compounds. About 1,000 (43%) were called active. The set was probably picked from earlier hits. This is one part of the list. Measured potencies and affinities stand elsewhere. Unmarked numbers belong to inactive results. No rule for the calls is given here.

Assay: PhoP regulon inhibitor project modified counter assay, GFP fluorescence readout, dose response (AID 1985)
Conditions: S. Typhi, 4 h; series mostly up to 150 µM; inhibition: at the top concentration

First: CCc1ccc(NC2=NCCCS2)cc1
Second: Cc1ccc(NC2=NCCCS2)cc1Cl
The “inhibition” value of the first is lower: 33.4% for the first, 38% for the second.

First: CCCCN(C)C(=O)c1ccc(S(=O)(=O)N2CCOCC2)cc1
Second: CCCC1(c2ccccc2)NC(=O)N(CC(=O)Nc2cc(S(=O)(=O)N3CCOCC3)ccc2Cl)C1=O (configuration not stated)
The “inhibition” value of the first is lower: -15% for the first, -10.2% for the second.

Compared with `CSc1ccc(NC(=O)C(C)N2CCN(C)CC2)cc1` (configuration not stated), `CC(=O)c1ccc(NC(=O)CN2CCCCCC2)cc1` is lower in “inhibition” value: 20.9% for the first, 15.7% for the second.

Going from `CCCCC(=O)Nc1ccc2c(c1)C(=O)NC2=O` to `CN1C(=O)c2ccc(NC(=O)C3CCCCC3)cc2C1=O`, the “inhibition” value falls from 3.13% to -8.71%.

Going from `Nc1nc(SCC(=O)Nc2ccc3c(c2)CCC3)n[nH]1` to `COC(=O)c1ccc(NC(=O)CO/N=C2\CCCc3nonc32)cc1`, the “inhibition” value falls from 24.4% to 0.85%.

First: Cc1cc(C)c2c(=O)[nH]c(SCC(=O)N3CCCCC3)nc2n1
Second: CC(C)c1c(O)nc(SCC(=O)N2CCOCC2)[nH]c1=O
The “inhibition” value of the first is lower: 12.4% for the first, 15.7% for the second.

Going from `CN1Cc2ccccc2N(CC(=O)NCc2ccccc2)C1=O` to `O=C(NCc1cccnc1)C1c2ccccc2C(=O)N1Cc1ccccc1` (configuration not stated), the “inhibition” value falls from 17.8% to -16.2%.

Compared with `O=C(CC1(O)C(=O)Nc2ccc(Br)cc21)c1ccc2c(c1)OCO2` (configuration not stated), `O=C(N/N=C/c1ccc(-c2ccc(Br)cc2)o1)c1ccc2c(c1)OCO2` is higher in “inhibition” value: -18.1% for the first, 28.8% for the second.

Compared with `CCOC(=O)CNC(=O)Cn1c(C)cc2ccccc2c1=O`, `COC(=O)Cn1c(=O)c(C)nc2ccccc21` is higher in “inhibition” value: -9.62% for the first, -9.43% for the second.

Compared with `CCn1c(=N)n(CC(=O)c2ccc(OC)cc2)c2ccccc21`, `C=C(C)Cn1c(-c2ccc(OC)cc2)nc2ccccc21` is lower in “inhibition” value: 26% for the first, 3.51% for the second.

First: O=C(CN(Cc1ccco1)C(=O)CNS(=O)(=O)c1ccc(Cl)cc1)NCc1ccc(F)cc1
Second: Cc1ccc(Cn2c(=N)c(C(=O)NCc3ccco3)cc3c(=O)n4ccccc4nc32)cc1
The “inhibition” value of the first is lower: -0.77% for the first, 16.6% for the second.

First: CS(=O)(=O)N(CCc1ccccc1)CC(=O)Nc1ccc2c(c1)OCO2
Second: CCOc1ccc(NC(=O)CN(C)C(=O)c2ccccc2CCc2ccccc2)cc1OCC
The “inhibition” value of the first is higher: -15.3% for the first, -32.9% for the second.

First: CCN1CCN(CC(=O)Nc2ccc(C)c(Br)c2)CC1
Second: CCN1CCN(CCNC(=O)c2ccc(/C=C3/Sc4ccccc4N(Cc4cccc(C)c4)C3=O)cc2)CC1
The “inhibition” value of the first is lower: 10.2% for the first, 12.9% for the second.

First: CCN(CC)CCn1nc(C)nc1-c1ccccc1O
Second: CCc1nc(C)ccc1OCC(=O)N(CC)CC
The “inhibition” value of the first is higher: 27.2% for the first, 11.3% for the second.

First: Nc1nc(N2CCN(c3ccccn3)CC2)nc2ccccc12
Second: c1ccc2oc(-c3ccc(Nc4nc(N5CCCCC5)nc(N5CCOCC5)n4)cc3)nc2c1
The “inhibition” value of the first is higher: 1.19% for the first, -13.3% for the second.

Going from `C/C(=N\Nc1ccc(C)c(Cl)c1)c1cccnc1` to `COc1ccc(/C=N/NC(=O)c2cccnc2)c(C(=O)O)c1OC`, the “inhibition” value rises from -11.4% to -1.18%.

First: CCc1nc(SCC(=O)Nc2ccc(N(C)C)cc2)c2ccccc2n1
Second: CC(C)CC(=O)Nc1ccc(-c2cn3cccnc3n2)cc1
The “inhibition” value of the first is lower: -3.05% for the first, 14.1% for the second.

First: Clc1ccc(Nc2nc(C3CC3)cs2)cc1
Second: O=C(O)c1csc(-c2ccc(Cl)cc2)n1
The “inhibition” value of the first is lower: 12% for the first, 36.8% for the second.

Going from `O=C(CN1C2=NCCN2c2ccccc21)c1ccc2c(c1)OCO2` to `Oc1ccc(C2NCc3ccccc3-n3cccc32)cc1Cl` (configuration not stated), the “inhibition” value falls from 9.44% to -0.67%.

First: CN(C)C(/C=C/Nc1ccc(F)cc1F)=C(C#N)C#N
Second: CN(C)C(=O)COC(=O)/C=C/c1ccccc1[N+](=O)[O-]
The “inhibition” value of the first is higher: -10.3% for the first, -11.5% for the second.

Going from `CCOc1ccc(NC(N)=O)cc1` to `Cc1ccc(NC(=O)Cc2ccc(F)cc2)cc1`, the “inhibition” value falls from 15.4% to -1.3%.

Going from `CCOc1ccc(-c2nc(N)ncc2-c2ccccc2)c(O)c1` to `C=CCn1c(NC(C)c2cc(Cl)ccc2O)nc2ccccc21` (configuration not stated), the “inhibition” value falls from 18.8% to -14.7%.

First: CCn1cnc2cc(NCc3ccc(Br)cc3)ccc21
Second: CCCCn1cnc2cc(NCc3cccc(OC)c3O)ccc21
The “inhibition” value of the first is lower: 15.8% for the first, 28.6% for the second.

Going from `NC(=O)CN1N=C(c2cc(Cl)sc2Cl)CSC1=O` to `CC(=O)c1sc2nc(=O)c(C)nn2c1C`, the “inhibition” value falls from 4.36% to -12.1%.

Compared with `COc1ccc(C(=O)Nc2cc3c(cc2OC)CCCC3)cc1Br`, `CCOC(=O)C1CCN(Cc2nc(-c3ccc(OC)c(OC)c3)no2)CC1` is lower in “inhibition” value: -5.35% for the first, -15.2% for the second.

Compared with `CCCCN(CCCC)CCNC(=O)CSCc1ccc(C)cc1`, `CCc1nc(C)ccc1OCC(=O)NCCCN(C)C` is higher in “inhibition” value: -17.4% for the first, 2.34% for the second.

First: COCc1[nH]nc2c1C(c1ccc(OC)cc1)C(C#N)=C(N)O2 (configuration not stated)
Second: COc1ccc(C2C3=C(CC(C)(C)CC3=O)Nc3cc4c(cc32)OCO4)cc1 (configuration not stated)
The “inhibition” value of the first is lower: -3.75% for the first, 1.35% for the second.

First: COc1cccc(/C=N/NC(=O)CNC(=O)CCc2ccccc2)c1O
Second: COc1cccc(/C=N/NC(=O)CNC(=O)COc2cccc(C)c2)c1O
The “inhibition” value of the first is higher: 24.4% for the first, 14.2% for the second.

First: COc1ccccc1NC(=O)Cn1cnc2c(nnn2-c2ccc(C)cc2)c1=O
Second: Cc1ccc(C(=O)Nc2ccc3c(c2)ncn3C)cc1
The “inhibition” value of the first is lower: -10.9% for the first, 36.9% for the second.

First: COc1cccc(/C=N/NC(=O)CO/N=C(\C)c2cccs2)c1OC
Second: COc1ccc(C2=NN3C(=O)c4c(ccc(OC)c4OC)C3C2)cc1 (configuration not stated)
The “inhibition” value of the first is higher: 34.1% for the first, 9.8% for the second.

Compared with `Cc1ccc(C)c2[nH]c(=O)c(CN(Cc3cccnc3)C(=S)NCc3ccco3)cc12`, `CCc1ccccc1NC(=S)N(Cc1cccc(C)c1)c1cccnc1` is higher in “inhibition” value: -16.5% for the first, -7.68% for the second.

Compared with `O=C(NCc1cccnc1)c1ccc(Cl)cc1[N+](=O)[O-]`, `Clc1ccc2c(NCc3ccccn3)ccnc2c1` is higher in “inhibition” value: -10.5% for the first, 12.8% for the second.

Compared with `Clc1ccc(Cn2cc(Br)cn2)cc1Cl`, `CCn1c(-c2cccc(Br)c2)n[nH]c1=S` is higher in “inhibition” value: 3.19% for the first, 11.6% for the second.

Compared with `COc1ccc(N2CCN(C(=O)c3cc4c(s3)-c3ccccc3S(=O)(=O)C4)CC2)cc1`, `CC(C)c1ccc2oc(=O)cc(CN3CCN(c4ccc(F)cc4)CC3)c2c1` is higher in “inhibition” value: -14.6% for the first, -5.48% for the second.

First: CCCC(=O)Nc1c2c(nn1-c1ccc(C)cc1C)CSC2
Second: C[C@@H](CO)NC(=O)c1ccc2c3n(nc2c1)-c1ccc(Cl)cc1CO3
The “inhibition” value of the first is lower: 1.8% for the first, 17.5% for the second.

Going from `COC(=O)C(NC(C)=O)(Nc1nc2c(s1)CCCC2)C(F)(F)F` (configuration not stated) to `COc1cc(C)nc(N2CCCC(C(=O)NCC(C)C)C2)n1` (configuration not stated), the “inhibition” value rises from -28.5% to 6.1%.

First: CCN1CCN(CCCNC(=O)c2ccc(/C=C3/Sc4ccccc4N(Cc4ccccc4F)C3=O)cc2)CC1
Second: O=C(C[n+]1cc(-c2ccc(Cl)cc2)n2c1CCC2)N1c2ccccc2Sc2ccccc21
The “inhibition” value of the first is higher: 33.6% for the first, 33.5% for the second.

Compared with `S=C1NCN(C2CCCCC2)CN1c1ccccc1`, `c1ccc2c(c1)C(=NC1CCCCC1)NC2=NC1CCCCC1` is lower in “inhibition” value: 36.9% for the first, 19.5% for the second.

Compared with `CC(=O)C1C(c2ccc(OC(F)F)cc2)NC(=O)NC1(O)C(F)(F)F` (configuration not stated), `COc1ccc(N=Cc2c(O)n(CC3CCCO3)c(=O)[nH]c2=O)cc1` (configuration not stated) is lower in “inhibition” value: 3.26% for the first, -0.83% for the second.

Going from `Cc1cc(C)n(/N=C/c2cc(Cl)cc(Cl)c2O)c(=O)c1` to `CC(=O)c1c(C)nc(-c2cccc([N+](=O)[O-])c2)n1O`, the “inhibition” value falls from 23.2% to -7.51%.

Going from `CC1CCN(C(=O)C2CCCN(S(C)(=O)=O)C2)CC1` (configuration not stated) to `CC(=O)c1cccc(CN2CCN(C3CCCC3)C(CCO)C2)c1` (configuration not stated), the “inhibition” value falls from -2.3% to -5.89%.

Compared with `NC(=O)c1ccc[n+](CC(=O)c2cccc([N+](=O)[O-])c2)c1`, `COC(=O)c1cccc(C(=O)N2CCCC(CCC(=O)N(C)CCc3ccccn3)C2)c1` (configuration not stated) is lower in “inhibition” value: -10.5% for the first, -17.6% for the second.

Compared with `CCCC1=C(C(=O)OCC)C(c2ccc(O)cc2)n2ncnc2N1` (configuration not stated), `CCOC(=O)COn1c(=O)c(-c2cccs2)[n+]([O-])c2ccccc21` is higher in “inhibition” value: 3.12% for the first, 21.9% for the second.

Going from `O=C(CCc1nc2ccccc2s1)NC1CCOC1=O` (configuration not stated) to `CCOC(=O)C1CCCN(C/C(O)=C(\C#N)c2nc(-c3ccccc3)cs2)C1` (configuration not stated), the “inhibition” value falls from 11.8% to -20.3%.

Going from `COc1ccc(CCNC(=O)CSc2ccc(-c3ccncc3)nn2)cc1` to `CN(C)CCCNC(=O)c1ccc(-c2nc(-c3ccc(Cl)cc3)cs2)cc1`, the “inhibition” value rises from -11.4% to 28%.

Going from `Cc1ccc2cc(-c3noc(C4CCCO4)n3)c(=O)[nH]c2c1` (configuration not stated) to `CN1CCN(C(=O)c2cc(-c3cccc(Cl)c3)on2)CC1`, the “inhibition” value rises from -6.59% to 5.44%.

Compared with `Cc1ccc(NC(=O)COc2ccccc2CNC(C)(C)CC(C)(C)C)cc1`, `Cc1ccc(-c2csc(NC(=O)C[n+]3cc(-c4ccccc4)n4c3CCC4)n2)cc1` is lower in “inhibition” value: 17.6% for the first, -33.3% for the second.

First: Cc1cc(N2CCCCC2)c(F)cc1[N+](=O)[O-]
Second: Cc1nn(-c2cc(N3CCNCC3)ccc2[N+](=O)[O-])c(=O)c2ccccc12
The “inhibition” value of the first is lower: -27.7% for the first, 5.09% for the second.

Going from `CCN(CC(=O)Nc1ccc(C(=O)OC)cc1)C1CCCCC1` to `O=C(Cn1[nH]c(=O)c2ccccc2c1=O)Nc1ccc(-c2nnc3n2CCCCC3)cc1`, the “inhibition” value falls from 15.1% to 10.1%.

First: Cc1ccc(N2C(=O)[C@@H]3[C@H](C2=O)[C@H]2C=CC=NN2[C@@H]3C(=O)Nc2ccc(Cl)cc2)cc1
Second: CN(C)CCNC(=O)/C(=C/c1ccc(-c2ccc(Cl)cc2)o1)NC(=O)c1ccccc1
The “inhibition” value of the first is lower: -11.7% for the first, 25.4% for the second.

First: CCCCCc1nc2c(c3c1CCCC3)CCCC2
Second: O=C(O)C1CCCCC1C(=O)NCCc1ccncc1 (configuration not stated)
The “inhibition” value of the first is higher: 18.7% for the first, -26.7% for the second.

First: N=C1c2ccccc2CN1c1ncccn1
Second: CCCN1CCC(NCc2cn(C)nc2-c2ccc(Oc3ccccc3)cc2)CC1
The “inhibition” value of the first is lower: -13.2% for the first, 20.2% for the second.

Going from `C#CCOCCOCCOCCNc1nc(N2CCN(C(=O)CCCCCCCCCCNC(=O)[C@@H](CCSC)n3cc(CCO)nn3)CC2)nc(N2CCN(C(=O)CCCCCCCCCCNC(=O)[C@H]([C@@H](C)CC)n3cc(CCCCN=C(N)N)nn3)CC2)n1` to `CC1(C)CC(N2CCN(C(c3ccccc3)c3ccccc3)CC2)=CC(=[N+]2CCCCC2)C1`, the “inhibition” value rises from -37.3% to 17.4%.

Going from `Cn1c(=O)c2c(nc(Br)n2CCSc2nc3ccccc3o2)n(C)c1=O` to `COC(=O)c1ccc(CSc2ccc3nnc(-c4ccc(OC)c(OC)c4)n3n2)o1`, the “inhibition” value rises from -14.5% to -11.5%.

First: Cc1ccc(S(=O)(=O)NC(C)(C)CSc2nnc(N)s2)cc1
Second: CC(=O)N(CCC1(c2ccc(C)cc2)CCOC(C(C)C)C1)Cc1ccco1 (configuration not stated)
The “inhibition” value of the first is lower: -30.3% for the first, 18.1% for the second.

First: Cc1ccc(C(=O)N2C(=S)C(c3ccc(F)cc3)=NC23CCN(C)CC3)cc1
Second: Cc1cccc(/C(N)=N/OC(=O)N2CCOCC2)c1
The “inhibition” value of the first is lower: 10.3% for the first, 25.3% for the second.
